# Results from PubChem BioAssay (NCATS).
# Records with an inconclusive call do not appear. Entries that show only a call come without a potency. The source made the active and inactive calls. Calls follow the shape of the full dose curve.
# Assay: Primary qHTS for Huh7 cytotoxicity: counterscreen for inhibitors of MERS-S pseudotyped particle cell entry (AID 1479147)
# Settings: cell viability read-out; series mostly up to 57.1 µM
Structure (SMILES),Potency,outcome
Cc1noc(NS(=O)(=O)c2ccc(N)cc2)c1C,inactive,
COc1ccc(C2CNC(=O)C2)cc1OC1CCCC1 (stereo not drawn),inactive,
CCC1=C(C)CN(C(=O)NCCc2ccc(S(=O)(=O)NC(=O)NC3CCC(C)CC3)cc2)C1=O (stereo not drawn),inactive,
CCOc1ccc(NC(=O)CC(C)O)cc1 (stereo not drawn),inactive,
CC(C)Cn1cnc2c(N)nc3ccccc3c21,inactive,
COc1ccc(NS(=O)(=O)c2ccc(N)cc2)nn1,inactive,
CNC[C@H](O)[C@@H](O)[C@H](O)[C@H](O)CO,inactive,
O=C(O)Cc1sc(-c2ccccc2)nc1-c1ccc(Cl)cc1,inactive,
Nc1nc(/C(=C/CC(=O)O)C(=O)N[C@@H]2C(=O)N3C(C(=O)O)=CCS[C@H]23)cs1,inactive,
NCCS(=O)(=O)O,inactive,
O=C(O)/C=C(\CC(=O)O)C(=O)O,inactive,
CC(=O)O[C@@H]1CC2C3CCc4cc(OC(=O)c5ccccc5)ccc4C3CCC2(C)[C@H]1OC(C)=O (stereo partly drawn),inactive,
CCCCCCCC/C=C/C(=O)O,inactive,
O=C(O)c1ccccc1Nc1cccc(C(F)(F)F)c1,inactive,
C[C@](N)(Cc1ccc(O)cc1)C(=O)O,,inactive [at 5.34 µM]
CNNCc1ccc(C(=O)NC(C)C)cc1,inactive,
NC(=O)c1ccccc1O,inactive,
CCCCCCCCCCCCCCCCCCO,inactive,
O=C(O)c1cc(N=Nc2ccc(O)c(C(=O)O)c2)ccc1O,inactive,

Structure (SMILES),Potency,outcome
O=C(O)COc1nn(Cc2ccccc2)c2ccccc12,inactive,
CCCC(=O)O[C@]1(C(=O)COC(=O)CC)CC[C@H]2[C@@H]3CCC4=CC(=O)CC[C@]4(C)[C@H]3[C@@H](O)C[C@@]21C,inactive,
CC(C)Cc1ccc(C(C)C(=O)O)cc1 (stereo not drawn),inactive,
CCC1(C)CC(=O)NC1=O (stereo not drawn),inactive,
Nc1nc2[nH]cc(CCc3ccc(C(=O)N[C@@H](CCC(=O)O)C(=O)O)cc3)c2c(=O)[nH]1,inactive,
O=C(O)Cc1cccc(-c2cc(CCCCCCc3ccc(O[C@H]4O[C@H](CO)[C@@H](O)[C@H](O)[C@@H]4O)c(-c4cccc(CC(=O)O)c4)c3)ccc2O[C@H]2O[C@H](CO)[C@@H](O)[C@H](O)[C@@H]2O)c1,,inactive [at 0.573 µM]
Clc1ccc2nsnc2c1NC1=NCCN1,inactive,
C=CCc1ccc(O)c(OC)c1,inactive,
O=c1cc(O)c(Cl)c[nH]1,inactive,
CC(C(=O)O)c1ccc(/C=C2\CCCCC2=O)cc1 (stereo not drawn),inactive,
CCCCC(CC)COC(=O)c1ccccc1O (stereo not drawn),inactive,
CN[C@@H]1[C@@H](O)[C@@H](O[C@@H]2[C@H](O)[C@H](O[C@H]3OC(CN)=CC[C@H]3N)[C@@H](N)C[C@H]2N)OCC1(C)O (stereo partly drawn),inactive,
COC(=O)C1=C(C)NC(C)=C(C(=O)OCCc2ccc(N3CCN(C(c4ccccc4)c4ccccc4)CC3)cc2)C1c1cccc([N+](=O)[O-])c1 (stereo not drawn),inactive,
CO[C@@]1(NC(=O)C2SC(=C(C(N)=O)C(=O)O)S2)C(=O)N2C(C(=O)O)=C(CSc3nnnn3C)CS[C@@H]21 (stereo partly drawn),inactive,
c1ccc2sc(SSc3nc4ccccc4s3)nc2c1,inactive,
CN1C(=O)OC(C)(C)C1=O,inactive,
CCCCCCCCCCCCCCCCOP(=O)([O-])OCC[N+](C)(C)C,inactive,
COc1ccc2cc1Oc1cc3c(cc1OC)CC[N+](C)(C)[C@H]3Cc1ccc(cc1)Oc1c(OC)c(OC)cc3c1[C@@H](C2)[N+](C)(C)CC3,inactive,
COC(=O)c1cc(Cl)ccc1NS(=O)(=O)C(F)(F)F,inactive,
